system: Scedosporium aurantiacum CBS 136046; assay: growth inhibition relative to DMSO control (OD600); higher = more antifungal activity, active = 80 or more; extreme values may be limits of the assay; conditions: 5 µM; 72 h; 37 °C
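Also: conidia screened in RPMI 1640 medium under 5% CO2, growth read by spectrophotometer, medium with 0.5% DMSO serving as the untreated reference.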

SMILES | growth inhibition
Nc1nc(N)c2c(Sc3ccccc3)cccc2n1 | 18% (inactive)
Nc1nc(O)c(Br)c(-c2cccc(Cl)c2)n1 | 4.65% (inactive)
Nc1nc2c(ncn2/C=C2/CC2(CO)CO)c(=O)[nH]1 | 1.28% (inactive)
Cc1cc(CCCOc2c(C)cc(-c3noc(C(F)(F)F)n3)cc2C)on1 | 9.58% (inactive)
Cc1nc(Nc2ccc(F)cc2)nc(N2CCc3ccccc3C2C)c1C (configuration not stated) | 25.2% (inactive)
Oc1c(C(Nc2ccccn2)c2ccccc2)ccc2cccnc12 (configuration not stated) | 35.9% (inactive)
NCCCc1ccccc1C(=O)Nc1ncc([N+](=O)O)s1 | 0% (inactive)
Cc1c(N)cccc1Cn1ccc(OCCc2cccs2)cc1=O | 2.23% (inactive)
COc1ccc(C)cc1NC(=O)c1ccc(S(=O)(=O)N2CCCCC2)cc1 | 32.4% (inactive)
O=C(Nc1cccc(C2=NCCN2)c1)c1ccc(-c2ccc(C(=O)Nc3cccc(C4=NCCN4)c3)cc2)cc1 | 1.73% (inactive)
O=C(Nc1ccc(-c2ccccc2)cc1)C1=C(O)C(Cc2ccccc2)OC1=O (configuration not stated) | 45.3% (inactive)
CCOc1ccc(/C=N/NC(=O)C2CC2c2ccc(C(C)(C)C)cc2)cc1OCC (configuration not stated) | 18.4% (inactive)
CC[C@H](CO)Nc1nc(NCc2ccccc2)c2ncn(C(C)C)c2n1 | 10% (inactive)
Nc1nc(F)nc2c1ncn2[C@H]1O[C@@H](CO)[C@H](O)[C@@H]1O | 33.8% (inactive)
CCOCc1nc2c(N)nc3ccccc3c2n1CC(C)(C)O | 14.6% (inactive)
NC(=O)c1cnccn1 | 1.73% (inactive)
O=C(O)c1ccc(-n2nc(-c3ccccc3O)nc2-c2ccccc2O)cc1 | 0.0499% (inactive)
CCc1cc(O)c(Oc2ccc(C(N)=O)cc2F)cc1F | 29.4% (inactive)
COc1ccc2c(c1)cc(CNC(=O)c1cc3ccccc3o1)n2CC(=O)O | 17.7% (inactive)
Cc1ccccc1NC(=O)Nc1cccc([N+](=O)[O-])c1 | 12.4% (inactive)
CC[C@H](NC(=O)[C@H](C)NC)C(=O)N1C[C@@H](O)C[C@H]1Cc1c(-c2[nH]c3cc(F)ccc3c2C[C@@H]2C[C@H](O)CN2C(=O)[C@H](CC)NC(=O)[C@H](C)NC)[nH]c2cc(F)ccc12 | 6.5% (inactive)
CC[C@@]1(O)C(=O)OCc2c1cc1n(c2=O)Cc2cc3c([N+](=O)[O-])cccc3nc2-1 | 22.2% (inactive)

From the supplement of paper PMC9897528
